KB-V1 MDR tox = kills drug-selected multidrug resistant KB-V1 cells; Potency, µM (titrated, usually from 46.1 µM), hits mostly cytotoxic; KB-V1 MDR cells viability, CellTiter-Glo, 72 h; 3.4% of 400,000 active; further: nearly all actives have a fitted effect of over 60% in size
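Drug-selected KB-V1 cells, grown in DMEM lacking phenol red with 10% FBS, receive compound titrations; after three days at 37 degrees C, surviving cell ATP is quantified by CellTiter-Glo luminescence and responses normalized and curve-fitted.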
HT1080NT lethal = kills 2HG-producing HT-1080-NT fibrosarcoma cells; AID 686970; Potency, µM (top dose mostly 46.1 µM), hits mostly cytotoxic; HT-1080-NT fibrosarcoma viability, CellTiter-Glo ATP luminescence, 48 h; 1.6% of 360,000 active;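 further: NT is the 2HG producing partner of a matched IDH1 knockdown line; nearly all actives have a fitted effect of over 55% in size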
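Viability by CellTiter-Glo luminescence after 48 h compound exposure at 37C of HT-1080-NT cells (750/well, RPMI, 5% FBS). % activity scaled between DMSO wells and medium-only wells, then curve-fitted and categorized by curve class.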
KB-3-1 tox = kills parental KB-3-1 adenocarcinoma cells. KB-3-1 viability, CellTiter-Glo ATP luminescence, 72 h. Potency, µM (highest dose often 46.1 µM), usual class: cytotoxic. 1.4% of 400,000 active; further: nearly all actives have a fitted effect of over 60% in size
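Parental KB-3-1 adenocarcinoma cells in phenol-red-free DMEM with 10% FBS were pin-treated with compounds at several concentrations, incubated 72 h at 37 °C, and viability read by CellTiter-Glo luminescence; concentration-effect curves were fitted after normalization.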
HT1080 IDH1KD tx = kills HT-1080 cells with IDH1 knockdown; HT-1080 IDH1 knockdown viability, ATP luminescence, 48 h; Potency, µM (series often up to 46.1 µM), actives largely listed as cytotoxic; 2% of 360,000 active
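Viability of IDH1-knockdown HT-1080 fibrosarcoma cells was assessed by CellTiter-Glo after 48 h at 37 °C with titrated compound; concentration-effect curves were classified by fit quality and response size.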
TDP1 cell CPT = growth inhibition of DT40 Tdp1-/-;hTDP1 cells with camptothecin (screen for TDP1 inhibitors); chicken DT40 Tdp1-/-;hTDP1 cells + 20 nM CPT, ATP luminescence, 48 h; Potency, µM (titrated, usually from 46.2 µM), actives largely listed as inhibitors; 12% of 420,000 active; AID 686979; further: nearly all actives have a fitted effect of over 55% in size
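Chicken DT40 Tdp1-/- cells complemented with human TDP1, 400 cells/well, exposed to compounds plus 20 nM camptothecin for at least 48 h at 37 C; viability read as ATP content by CellTiter-Glo luminescence.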
DT40 TDP1 no CPT = qHTS for Inhibitors of human tyrosyl-DNA phosphodiesterase 1 (TDP1): qHTS in cells in absence of CPT; DT40 Tdp1-/- hTDP1 cells, no CPT, ATP luminescence, 48 h; Potency, µM (doses to about 46.2 µM), usual class: inhibitors; 15% of 420,000 active; AID 686978, 2013; further: nearly all actives have a fitted effect of over 55% in size
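Camptothecin absent (DMSO only). Human TDP1-complemented DT40 knockout cells, 400 cells/well, 37 °C for minimum 48 hr; ATP measured via CellTiter-Glo, 30 min dark incubation, luminescence.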
Hits are given with their value; i = inactive; ? = inconclusive; nt = no result shown; [ ] = another dose, or the depositor's remark. In the library only some 19% were active in any assay of this set; here they are far more common. The call rests on the fitted dose curve; in most records, active means well fitted curve in the direction sought with a large enough effect; inconclusive means small, poorly fitted or top-dose-only effect, or another doubt; inactive means no such curve, though single readings can be large; an effect the other way counts as inactive or inconclusive.

SMILES	KB-V1 MDR tox	HT1080NT lethal	KB-3-1 tox	HT1080 IDH1KD tx	TDP1 cell CPT	DT40 TDP1 no CPT
CCCc1cc(=O)oc2cc(C)cc(OC(=O)c3ccco3)c12	?	i	i	i	23µM	18µM
CCC(C(=O)NCc1ccccc1OC)n1nc(C)n2c(cc3sccc32)c1=O (stereo unspecified)	i	nt	i	nt	?	?
O=S(=O)(Nc1nc2ccccc2nc1N1CCN(CCO)CC1)c1cc(F)ccc1F	i	i	i	i	23µM	i
NCCC(O)(P(=O)(O)O)P(=O)(O)O	nt	nt	nt	nt	i	i
S=c1nc2ccccc2c2nc(-c3ccccc3Cl)[nH]n12	i	i	i	i	3.3µM	3.7µM
O=C(NC1CCCCC1)C(c1ccccc1F)n1c(=O)c(-c2ccco2)nc2ccccc21 (stereo unspecified)	i	i	i	i	?	16µM
COc1cc2c(NC3CCN(C)CC3)nc(N3CCCCC3)nc2cc1OCCOCCN1CCCC1	i	nt	?	nt	13µM	?
CCCS(=O)(=O)c1c(S(=O)(=O)CCC)c2c(N)cccn2c1C(=O)c1ccc(F)cc1	?	i	i	i	i	?
C[N+]1(CC(=O)c2ccc3ccccc3c2)CCOCC1	i	nt	?	nt	i	i
Cc1c(C(=O)NCc2ccc([N+](=O)[O-])cc2)sc(=O)n1Cc1ccc2c(c1)OCO2	15µM	?	i	i	?	?
CC(=O)Nc1cccc(C(=O)/C=C/c2ccc(C)cc2)c1	i	i	?	?	9.2µM	10µM
O=C(Nc1nccs1)C1Cc2ccccc2CN1S(=O)(=O)c1ccc(F)cc1 (stereo unspecified)	i	i	i	i	?	14.6µM
Cn1c(=O)c(-c2ccc(F)cc2)nc2cnc(N3CCOCC3)nc21	nt	nt	nt	nt	i	i
CCCC(C)(C)C(=O)N1CCC1(C)C(=O)Nc1ccc2c(c1)OCCO2 (stereo unspecified)	?	?	i	i	?	?
COc1cc(=O)n2c(c1C(=O)NC(C)c1ccco1)CCN(Cc1ccccc1C(F)(F)F)CC2 (stereo unspecified)	nt	nt	nt	nt	i	?
COc1ccc(NC(=O)CSc2n[nH]c(-c3ccccn3)n2)cc1	i	i	?	?	16µM	23µM
Cc1nn(-c2ccccc2)c(-c2ccccc2[N+](=O)[O-])c1C(=O)O	i	i	i	i	i	i
O=C1NC[C@H](CCCCN2C[C@H](Cc3ccc(O)cc3)N(CCc3ccc(O)cc3)C(=O)C2=O)N(CCc2ccc(O)cc2)C1=O	i	i	i	i	i	i
COCCNC(=O)C1(C)Cc2c(-c3cccc(C(N)=O)c3)ccnc2O1 (stereo unspecified)	i	i	i	i	?	i
COc1ccc(-c2nc3ccccn3c2CN2CCN(c3ccccc3F)CC2)cc1	?	?	i	?	?	23µM
CCOc1ccccc1C1N=C(c2ccc(OC)cc2)CC(c2ccccc2O)N1 (stereo unspecified)	i	?	i	?	21µM	16µM
CCc1c(C)nc2ncnn2c1NCCc1ccc(OC)cc1	?	6.3µM	5.6µM	3.5µM	2.8µM	3.5µM
CCCOc1ccc(Br)cc1CSC(=N)N	i	i	8.2µM	?	6.51µM	2.06µM
Cc1ccc(/C=C2/Sc3ccccc3N(CC(=O)NCCCOC(C)C)C2=O)cc1	23.1µM	i	i	i	?	?
CCOc1ccccc1NC(=O)C(NCCc1ccc(OC)cc1)c1ccccc1 (stereo unspecified)	?	i	?	i	23µM	?
SMILES	KB-V1 MDR tox	HT1080NT lethal	KB-3-1 tox	HT1080 IDH1KD tx	TDP1 cell CPT	DT40 TDP1 no CPT
COc1ccc(-c2c(C#N)c(SCC(=O)Nc3ccccc3C)nc(C)c2C(=O)Nc2ccccc2)cc1OC	nt	nt	nt	nt	i	i
COC(=O)c1ccc2c(c1)N(Cc1ccc(F)cc1)C(=O)c1ccccc1S2	i	nt	i	nt	i	i
COc1ccccc1CN(CC(=O)NCc1ccc2c(c1)OCO2)C(=O)c1ccc2c(c1)OCCO2	i	i	i	i	?	21µM
CCc1ccc(S(=O)(=O)c2nnn3c2nc(N2CCC(C(N)=O)CC2)c2cc(Cl)ccc23)cc1	i	nt	i	nt	?	23µM
CCC1=Nc2cc(C(=O)O)ccc2Sc2ccccc21	i	i	i	i	i	i
O=C(Nc1ccccc1)c1ccc(S(=O)(=O)N2CCOCC2)cc1	i	i	i	i	i	i
CC(NC(=O)C1CCCN(C(=O)c2ccc(Cl)cc2)C1)c1cccc(C(F)(F)F)c1 (stereo unspecified)	i	i[9.24 µM]	i	i	i	?
COc1ccc(C2C(C)C(=O)C(C)C(c3ccc(OC)cc3)N2N=O)cc1 (stereo unspecified)	i	i	i	i	i	?
O=S1(=O)CC(N2CCC(Cc3ccccc3)CC2)CN1C1CCCCC1 (stereo unspecified)	?	i	i	i	?	?
COc1ccc(N(CCC#N)S(=O)(=O)c2cccc3nsnc23)cc1	i	i	i	i	i	i
Cn1cc(C(=O)O)c(=O)c2cc(S(=O)(=O)N3CCCCC3)ccc21	i	nt	i	nt	i	?
O=C(Nc1cc(F)cc(F)c1)c1ccc(NCCCN2CCCCCC2)c([N+](=O)[O-])c1	?	?	i	?	?	?
Cc1ccc(C)c2c(/C=C/c3ccc(N(C)C)cc3)ccnc12	i	nt	?	nt	?	?
O=C(c1cnc(N2CCN(c3ccccn3)CC2)c2ccccc12)N1CCN(c2cccc(Cl)c2)CC1	?	i	?	?	13µM	12µM
CCOC(=O)c1c(C)[nH]c(C)c1C(=O)CSc1nc2ccccc2n1CCOC	?	i	i	i	?	?
O=C(c1ccc(Br)cc1)N(c1ccccn1)C1CCCCC1	?	i	i	i	?	15µM
Cc1cccc(NC(=S)NNc2ncc(C(F)(F)F)cc2Cl)c1	15µM	i	?	i	?	?
Cc1ccc(C(=O)Nc2cccc(NC(=O)c3ccc(C)cc3)n2)cc1	?	i	i	i	i	?

Screening data (PubChem BioAssay)
